The panel holds about 83,000 compounds, 20% with a hit somewhere; the sample as a whole holds those more often.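 Percent growth is the endpoint: 0 to 100 indicates growth inhibition (40 means 60% inhibition), 0 means no net growth, and negative values indicate cell death.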 Values without a mark were called inactive. The source made the active and inactive calls.
Each molecule was assayed on SR leukemia (assay: NCI-60 one-dose screen, 48 h (100 = growth as untreated, 0 = no growth, -100 = all killed)). Details: 10 µM unless noted.
Method: Growth inhibition of the SR human tumor cell line is measured as a screen for anti-cancer activity. Cells are grown in 96 well plates and exposed to the test compound for 48 hours. Compounds are tested at a single concentration, which is 10^-5 M for most compounds. The reported endpoint is percent growth (GI% or GIPRCNT), where numbers from 0 - 100% represent growth inhibition, and numbers from -100% - 0 represent cell death. For example, a value of 40 represents 60% growth inhibition. A value of 0 means no net growth occurred over the course of the experiment. A value of -40 indicates 40% of cells at the beginning of the experiment died by the end of the experiment. A value of -100 means all cells are dead at the end of the experiment.
NCI-60 Human Tumor Cell Lines Screen was performed using the standard one-dose NCI protocol, which is described in more detail at https://dtp.cancer.gov/discovery_development/nci-60/default.htm.
Compounds with GIPRCNT values below 10 were considered active. Activity score was based on GIPRCNT using the following formula: […]
Score is 0 for GIPRCNT values of 100 or above, 50 for GIPRCNT values of 0, and 100 for GIPRCNT values of -100.

Row | Compound | growth
1 | COc1cc2oc(-c3cccc(NC(=O)c4cccc([N+](=O)[O-])c4)c3)cc(=O)c2c(OC)c1OC | 55.2%
2 | Cc1ccc2c(n1)C(=O)C(Cl)=C(Nc1ccc(C)c(C)c1)C2=O | 28.1%
3 | CC(=O)Nc1cc(N2CCOCC2)c2nc(NC(=O)c3[nH]c(C)c(Cl)c3Cl)sc2c1 | 28.6%
4 | O=C(CSc1cc[n+](CCCCO)c2ccccc12)n1ccc2ccccc21 | 90.3%
5 | C#Cc1nc(C(=O)NCCCCCCC(=O)NO)cs1 | 0.171% (active)
6 | Cc1cc(Br)ccc1-n1cc(C#N)c(N)c1C(=O)c1ccc(Br)cc1 | 89.4%
7 | CC1=C(SCC(=O)OCCCCCC(C)C)C(=O)c2ccccc2C1=O | 83.7%
8 | Cc1ccc(NC(=O)/C=C/c2ccc(OCCCOc3ccc4c(C)cc(=O)oc4c3)cc2)cc1 | 70.2%
9 | C#Cc1cc(OC)c(C(=O)Nc2ccc(F)cc2C(=O)Nc2cccc(S(=O)(=O)C(F)(F)F)c2)cn1 | -42.7% (active)
10 | CSc1ccc(C(=NNS(=O)(=O)c2ccc(C)cc2)c2ccc(Cl)cc2)cc1 | 114%
11 | CN1CCN(c2ccc(Nc3nc(NCCCNS(=O)(=O)c4ccc(Cl)cc4)c4sccc4n3)cc2)CC1 | 5.77% (active)
12 | O=C(CSc1nnc(-c2cccs2)n1-c1ccccc1)Nc1ccccc1 | 61.3%
13 | CC1=C(C)C(=O)C(Nc2ccc(C)c(C)c2)=C(Br)C1=O | 43.6%
14 | CC1CC(=O)C2=C(C1)Nc1ccc(Br)cc1CC2c1c[nH]c2ccc(Br)cc12 (stereo not given) | 29.7%
15 | CC/C(=C(/c1ccc(Cl)cc1)c1ccc(OCCN)cc1)c1ccccc1 | 0.24% (active)
16 | COc1ccc(C2CC(c3cccc(OCCCCOc4cccc(C5=NOC(c6ccc(OC)cc6)C5)c4)c3)=NO2)cc1 (stereo not given) | 29.9%
17 | O=C1Nc2ccc(F)cc2/C1=C\C(=O)c1ccc(NS(=O)(=O)c2ccccc2)cc1 | 9.42% (active)
18 | COC(=O)c1cccc(NC2=C(Cl)C(=O)c3nc(C)ccc3C2=O)c1 | 18.7%
19 | N#Cc1c(-c2cccs2)c(C#N)c(=O)n(Cc2nc3ccccc3[nH]2)c1N | 92.5%
20 | NCCNC(=O)c1cccc(COc2ccccc2NC(=O)c2cc(Br)c(Br)[nH]2)c1 | 8.3% (active)

Row | Compound | growth
21 | Cn1cc(C2=C(c3coc4cc(Br)ccc34)C(=O)NC2=O)c2ccccc21 | 29.5%
22 | CC(C)(C)Nc1nc2c(OCCc3ccccc3)cccn2c1-c1ccc([N+](=O)[O-])cc1 | 52%
23 | C#C[C@]1(O)CC[C@H]2[C@@H]3CC=C4c5sc(NCc6ccccc6)nc5CC[C@]4(C)[C@H]3CC[C@@]21C | 3.34% (active)
24 | O=C(CCCCCCN1CC(=O)N2[C@@H](c3ccc(Cl)s3)c3[nH]c4ccccc4c3C[C@H]2C1=O)NO | 14.7%
25 | CCN(CC)CCOc1ccc(C(=C(C)Cc2ccc(OC)cc2)c2ccc(OCCN(CC)CC)cc2)cc1 | -26.6% (active)
26 | O=C(/C=C/c1ccccc1)c1cccc(O)c1 | 67.5%
27 | CCCCCc1ccc(S(=O)(=O)Nc2cc(-c3csc(N)n3)ccc2OC)cc1 | 98.9%
28 | O=C(CCCCCC/C=C\c1csc(Br)n1)NO | 50.6%
29 | COc1ccccc1/C=C/C(=O)c1nnn(-c2ccc(F)cc2)c1C | 13.2%
30 | CCc1cc2c(cc1Cl)nc1c(=O)[nH]c(=O)nc-1n2CCOCC(C)C | 22.7%
31 | O=C(CSc1nc2ccccc2c(=O)n1-c1ccc(Cl)c(Cl)c1)Nc1ccc(S(=O)(=O)Nc2ccc(Cl)nn2)cc1 | 108%
32 | COc1ccc(C(=NNS(=O)(=O)c2ccc(C)cc2)c2ccccc2)cc1OC | 111%
33 | O=C(Nc1ccc(Cl)c(C(F)(F)F)c1)Nc1ccc2c(ccn2C(=O)c2cccc(F)c2)c1 | 27.5%
34 | CC(=O)N1N=C(c2cc3ccccc3oc2=O)CC1c1cn(-c2ccccc2)nc1-c1ccc(C)cc1 (stereo not given) | 101%
35 | COc1cc2c3c(cc4c5c(ccc4c3c1OC)OCO5)N(CCN(C)C)C2=O | -1.44% (active)
36 | Cc1ccc2c(n1)C(=O)C(Cl)=C(Nc1ccc(C(C)C)cc1)C2=O | 3.93% (active)
37 | CCOC(=O)c1cccnc1Nc1ccc(NC(=O)Nc2ccc(Cl)c(C(F)(F)F)c2)cc1 | 54%
38 | C#CCN(C)CCCOc1ccc(NC(=O)CCCCCCC(=O)NO)cc1Cl | 13.7%
39 | O=c1[nH][nH]c(-c2ccc(F)cc2)c1-c1nc2ccccc2s1 | 103%
40 | Cn1cc(-c2cc3ncnc(Nc4ccc(NC(=O)Nc5cc(C(C)(C)C)on5)cc4)c3s2)cn1 | 22.3%

Reference: PubChem BioAssay (NCI)
